Bioassay records as filed in PubChem.
Hits are enriched below; roughly 2.4% of the tested compounds scored in any of these assays.
FEN1 inh: qHTS Assay for the Inhibitors of Human Flap endonuclease 1 (FEN1); Recombinant FEN1 flap cleavage, fluorescence, 15 min; Potency, µM (highest dose often 114 µM), hits mostly inhibitors; 390,000 tested, 0.35% active; AID 588795, 2011; further: nearly all actives have a fitted effect of over 65% in size
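With each library titrated from low to high concentration, compounds met 10 nM FEN1 for 15 min at room temperature before 50 nM substrate was added; readings at 0 and 15 min fed four-parameter Hill curve fits.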
TDP1 inh: qHTS Assay for Inhibitors of Tyrosyl-DNA Phosphodiesterase (TDP1); AID 485290, 2010; Tyrosyl-DNA phosphodiesterase 1 (Homo sapiens), Q9NUW8; Potency, µM (titrated, usually from 130 µM), hits mostly inhibitors; recombinant TDP1, AlphaScreen DNA substrate cleavage; 350,000 tested, 0.28% active; further: nearly all actives have a fitted effect of over 40% in size
Target sequence (Q9NUW8 whole entry, looked up): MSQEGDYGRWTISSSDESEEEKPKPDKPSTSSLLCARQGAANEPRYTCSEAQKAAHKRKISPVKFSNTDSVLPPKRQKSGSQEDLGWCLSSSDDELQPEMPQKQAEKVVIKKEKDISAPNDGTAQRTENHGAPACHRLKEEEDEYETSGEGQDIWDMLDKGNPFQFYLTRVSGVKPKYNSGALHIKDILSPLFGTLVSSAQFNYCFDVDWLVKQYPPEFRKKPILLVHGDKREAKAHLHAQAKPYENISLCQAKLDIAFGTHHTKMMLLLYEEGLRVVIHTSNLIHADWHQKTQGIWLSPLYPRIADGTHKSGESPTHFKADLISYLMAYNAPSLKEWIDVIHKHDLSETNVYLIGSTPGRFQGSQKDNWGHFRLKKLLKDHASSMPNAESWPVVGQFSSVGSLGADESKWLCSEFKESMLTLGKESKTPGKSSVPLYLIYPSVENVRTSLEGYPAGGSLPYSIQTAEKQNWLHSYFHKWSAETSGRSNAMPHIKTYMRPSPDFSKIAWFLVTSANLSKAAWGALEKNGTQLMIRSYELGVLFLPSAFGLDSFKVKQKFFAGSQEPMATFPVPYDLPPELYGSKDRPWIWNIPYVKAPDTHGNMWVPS
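Enzyme-compound mixtures sat 15 min at room temperature, followed by a 5 min reaction with 15 nM final substrate and 10 min with AlphaScreen beads. Recombinant human Tdp1 was used at 1 nM final.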
Pol eta inh: qHTS for Inhibitors of Polymerase Eta; DNA polymerase eta (Homo sapiens), Q9Y253; Potency, µM (top dose mostly 114 µM), usual class: inhibitors; recombinant Pol eta, fluorescent DNA replication assay; 390,000 tested, 1.2% active
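Pol eta (10 nM) was preincubated with compounds for 15 min at room temperature, after which fluorescent replication substrate (50 nM final) was added to start the reaction. Fluorescence was read kinetically at 0 and 10 min.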
Pol beta inh: qHTS Assay for Inhibitors of DNA Polymerase Beta | P06746 | 340,000 tested, 1.3% active | Pol beta primer extension/strand displacement, fluorescence kinetic | AID 485314, 2010 | Potency, µM (top dose mostly 114 µM), usual class: inhibitors
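Values derive from four-parameter Hill fits of normalized kinetic data: reads at 0 and 10 min following addition of 50 nM substrate to 10 nM Pol beta preincubated 15 min with compound.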
Pol iota inh: qHTS for Inhibitors of Polymerase Iota | 390,000 tested, 1% active | Pol iota fluorescent replication assay, 10 min | Potency, µM (doses to about 115 µM), usual class: inhibitors | DNA polymerase iota (Homo sapiens), Q9UNA4
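Fluorescent replication assay read twice, at 0 min and 10 min after adding 50 nM (final) substrate. Enzyme (10 nM) and compounds were first incubated 15 min at room temperature; enzyme-free buffer wells were negative controls.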
Pol kappa inh: qHTS for Inhibitors of Polymerase Kappa; AID 588579, 2011; Potency, µM (highest dose often 107 µM), actives largely listed as inhibitors; 400,000 tested, 0.53% active; purified Pol kappa, fluorescent DNA synthesis assay, 10 min; DNA polymerase kappa (Homo sapiens), Q9UBT6
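Readout: fluorescence, taken kinetically at 0 and 10 min. Conditions: 10 nM Pol kappa, 15 min RT compound preincubation, 50 nM substrate final. Controls: enzyme-free buffer wells.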
Hits are given with their value; i = inactive; ? = inconclusive; nt = not tested or not shown; [ ] = another dose, or the depositor's remark. The call rests on the fitted dose curve; in most records, active means well fitted curve in the direction sought with a large enough effect; inconclusive means small, poorly fitted or top-dose-only effect, or another doubt; inactive means no such curve, though single readings can be large; an effect the other way counts as inactive or inconclusive.

SMILES	FEN1 inh	TDP1 inh	Pol eta inh	Pol beta inh	Pol iota inh	Pol kappa inh
CCCc1cc(C(=O)N2CCN(C(c3ccccc3)c3ccccc3)CC2)no1	i	i	?	i	?	89µM
O=C(Cn1ncc(Cl)c(Cl)c1=O)NC1CCS(=O)(=O)C1 (stereo unspecified)	i	nt	?	?	14µM	?
Cc1ccc(NC(=O)c2nc(S(C)(=O)=O)ncc2N(Cc2ccco2)Cc2ccco2)cc1C	i	i	i	i	i	i
NC(=O)COC(=O)c1cc(-c2ccco2)nc2ccccc12	?	nt	45µM	?	?	?
COc1ccc(NCc2ccc([N+](=O)[O-])s2)c(OC)c1	?	i	?	22µM	i	i
C=CCNC(=O)c1ccccc1NC(=O)Nc1ccccc1	i	i	i	i	89µM	i
O=C1C=C(NCCO)C(=O)c2cnccc21	nt	i	nt	nt	nt	nt
Cc1cc(NC(=O)c2cc(-c3cccc(Cl)c3)on2)n(-c2ccccc2)n1	i	i	i	i	i	i
Cc1cccc(OCC(=O)Nc2cc(NC(=O)COc3cccc(C)c3C)cc(C(=O)O)c2)c1C	i	nt	?	10µM	i	i
COc1ccc(-n2ncc3c(NC4CCCC4)ncnc32)cc1	i	i	i	?	i	i
S=c1[nH]nc(-c2ccco2)n1/N=C/C=C/c1ccccc1	i	i	i	i	i	i
O=C(N/N=C/c1cc(Cl)cc([N+](=O)[O-])c1O)c1cc(-c2ccccn2)nc2ccccc12	i	nt	79µM	i	i	i
COc1ccc(C2Nc3ccccc3C(=O)N2Cc2cccc(-c3ccccc3)c2)cc1COc1ccc(NC(C)=O)cc1 (stereo unspecified)	nt	i	nt	nt	nt	nt
O=C1CCc2cc(S(=O)(=O)Nc3ccccn3)ccc2N1	nt	i	nt	nt	nt	nt
CCOC(=O)c1ccc(NC(=O)CC2Nc3cccc4cccc(c34)NC2=O)cc1 (stereo unspecified)	?	i	i	i	3.5µM	14µM
COc1ccccc1NC(=O)c1c([N+](=O)[O-])cnn1C	i	1.41µM	i	i	i	i
Cc1cccc(OCCCSc2nc(-c3ccc(C(C)(C)C)cc3)nc3cc(=O)[nH]n23)c1C	?	i	nt	i	?	i
CCc1cc2c(=O)n(Cc3ccco3)c(SCC(=O)N(C)C3CCS(=O)(=O)C3)nc2s1 (stereo unspecified)	i	i	i	20µM	?	?
Cc1ccc(S(=O)(=O)c2cc(Nc3ccccc3)ccc2O)cc1	?	i	i	nt	50.1µM	39.8µM
Cc1c(Cl)cccc1N(CC(=O)NC(C)c1ccccc1)S(C)(=O)=O (stereo unspecified)	i	i	i	i	i	i
O=C(N/N=C/c1ccoc1)c1ccccc1	i	nt	?	20µM	?	i
CN(Cc1ccccc1)c1ccc(/C=C/c2nc3ccccc3s2)cc1	35µM	nt	nt	nt	89µM	25µM
COc1ccc2ccc3c(c2c1)N=CC1(O3)N(C)c2ccccc2C1(C)C (stereo unspecified)	?	i	i	?	5.01µM	i
O=C(O)c1ccc(N2C(=O)c3cccc4cccc(c34)C2=O)cc1	i	i	i	i	i	i
O=C(CCN1C(=O)c2ccccc2C1=O)NCc1ccco1	i	i	?	i	50µM	i
SMILES	FEN1 inh	TDP1 inh	Pol eta inh	Pol beta inh	Pol iota inh	Pol kappa inh
Cc1cc(C)n(C(CC(=O)N2CCc3ccccc3C2)C(=O)O)n1 (stereo unspecified)	i	i	i	?	79µM	?
NS(=O)(=O)c1ccc(CCNC(=O)C2Cc3ccccc3CN2C(=O)c2ccco2)cc1 (stereo unspecified)	i	i	?	i	?	?
CCc1cc2c(=O)n(Cc3ccco3)c(SCc3c(C)noc3C)nc2s1	i	i	i	i	14.1µM	i
Nc1nc(SCC(=O)N2N=C3/C(=C/c4ccco4)CCCC3C2c2ccco2)n[nH]1 (stereo unspecified)	i	i	?	i	45µM	i
Cc1ccc(OCc2ccc(C(=O)O)o2)cc1C	i	nt	i	i	i	i
CCOC(=O)c1ccc(NC(=O)CSc2cn(CC(=O)N3CCCC3)c3ccccc23)cc1	i	i	i	i	i	i
CN(CC(=O)NC(=O)NCc1ccccc1)CC(=O)Nc1ccc(Cl)c(C(F)(F)F)c1	i	nt	i	nt	89µM	i
